According to publication PMC11006913:
Positions count from the first letter of the chain named.

How the values were obtained:
Assay in all cases: PBM; 200 nM protein, PBS
Conditions in all cases: dsDNA, one strand shown
HOXB4 [1] = molecular target: HOXB4 (Homo sapiens, UniProt P17483 148-234)
VENTX [2] = molecular target: T1, VENTX (Homo sapiens, UniProt O95231 78-163, R121Q)
T1 sequence: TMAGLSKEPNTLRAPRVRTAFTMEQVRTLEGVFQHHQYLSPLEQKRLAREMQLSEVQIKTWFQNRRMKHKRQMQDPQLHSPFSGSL

VENTX [3] = molecular target: T2, VENTX (Homo sapiens, UniProt O95231 78-163, Y115F)
T2 sequence: T1 sequence with Y38F, Q44R

HOXA2 [4] = molecular target: HOXA2 (Homo sapiens, UniProt O43364 129-215, R185T)
HOXA2 (Homo sapiens, UniProt O43364 129-215, R185T), sequence (O43364 129-215 R185T): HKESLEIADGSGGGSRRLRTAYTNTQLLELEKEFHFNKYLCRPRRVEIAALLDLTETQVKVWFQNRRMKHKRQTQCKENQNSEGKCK

HOXB4 [5] = molecular target: HOXB4 (Homo sapiens, UniProt P17483 148-234, V174I)
HOXB4 (Homo sapiens, UniProt P17483 148-234, V174I), sequence (P17483 148-234 V174I): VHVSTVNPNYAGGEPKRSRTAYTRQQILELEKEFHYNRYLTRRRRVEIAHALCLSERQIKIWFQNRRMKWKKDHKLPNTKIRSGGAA

HOXA2 [6] = molecular target: HOXA2 (Homo sapiens, UniProt O43364 129-215, R185K)
HOXA2 (Homo sapiens, UniProt O43364 129-215, R185K), sequence (O43364 129-215 R185K): as the sequence (O43364 129-215 R185T) above, with T57K counted along it

ALX4 = ALX4 (Homo sapiens, UniProt Q9H161 200-286)
ALX4, sequence (Q9H161 200-286): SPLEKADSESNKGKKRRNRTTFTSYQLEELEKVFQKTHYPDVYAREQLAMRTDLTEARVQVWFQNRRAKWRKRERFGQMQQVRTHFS

PAX4 [7] = molecular target: T3, PAX4 (Homo sapiens, UniProt O43316 9-242, R200K)
T3 sequence: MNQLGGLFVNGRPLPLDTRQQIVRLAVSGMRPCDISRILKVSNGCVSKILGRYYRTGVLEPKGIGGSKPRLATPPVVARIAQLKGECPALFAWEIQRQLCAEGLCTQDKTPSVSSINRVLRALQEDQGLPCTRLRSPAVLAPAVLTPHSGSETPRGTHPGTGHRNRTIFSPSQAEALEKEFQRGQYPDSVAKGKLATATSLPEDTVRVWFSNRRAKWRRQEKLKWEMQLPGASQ

PRRX1 [8] = molecular target: PRRX1 (Homo sapiens, UniProt P54821 80-166, F113S)
PRRX1 (Homo sapiens, UniProt P54821 80-166, F113S), sequence (P54821 80-166 F113S): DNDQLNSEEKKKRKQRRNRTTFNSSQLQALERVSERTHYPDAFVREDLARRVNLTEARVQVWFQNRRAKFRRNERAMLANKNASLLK

HOXB6 = HOXB6 (Homo sapiens, UniProt P17509 132-218, K202E)
HOXB6, sequence (P17509 132-218 K202E): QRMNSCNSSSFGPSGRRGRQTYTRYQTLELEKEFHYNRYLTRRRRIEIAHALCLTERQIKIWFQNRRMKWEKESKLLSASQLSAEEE

HOXA4 [9] = molecular target: HOXA4 (Homo sapiens, UniProt Q00056 201-287, R217L)
HOXA4 (Homo sapiens, UniProt Q00056 201-287, R217L), sequence (Q00056 201-287 R217L): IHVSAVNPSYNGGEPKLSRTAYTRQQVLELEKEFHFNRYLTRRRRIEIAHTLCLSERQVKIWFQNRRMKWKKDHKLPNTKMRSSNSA

PAX4 [10] = molecular target: T4, PAX4 (Homo sapiens, UniProt O43316 9-242, R200Q)
T4 sequence: T3 sequence with K192Q

PAX4 [11] = molecular target: T5, PAX4 (Homo sapiens, UniProt O43316 9-242, F177V)
T5 sequence: T3 sequence with F169V, K192R

MSX2 [12] = molecular target: MSX2 (Homo sapiens, UniProt P35548 130-214)
MSX2 (Homo sapiens, UniProt P35548 130-214), sequence (P35548 130-214): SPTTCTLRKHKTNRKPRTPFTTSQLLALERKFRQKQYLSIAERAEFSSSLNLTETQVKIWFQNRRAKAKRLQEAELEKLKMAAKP

PAX4 [13] = molecular target: T6, PAX4 (Homo sapiens, UniProt O43316 9-242, F177Y)
T6 sequence: T3 sequence with F169Y, K192R

MSX2 [14] = molecular target: MSX2 (Homo sapiens, UniProt P35548 130-214, F161Y)
MSX2 (Homo sapiens, UniProt P35548 130-214, F161Y), sequence (P35548 130-214 F161Y): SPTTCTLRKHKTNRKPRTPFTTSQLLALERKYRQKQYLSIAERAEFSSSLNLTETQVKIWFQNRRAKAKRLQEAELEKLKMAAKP

HOXA4 [15] = molecular target: HOXA4 (Homo sapiens, UniProt Q00056 201-287, W262F)
HOXA4 (Homo sapiens, UniProt Q00056 201-287, W262F), sequence (Q00056 201-287 W262F): as the sequence (Q00056 201-287 R217L) above, with L17R, W62F counted along it

PRRX1 [16] = molecular target: PRRX1 (Homo sapiens, UniProt P54821 80-166)
PRRX1 (Homo sapiens, UniProt P54821 80-166), sequence (P54821 80-166): as the sequence (P54821 80-166 F113S) above, with S34F counted along it

VAX1 [17] = molecular target: VAX1 (Homo sapiens, UniProt Q5SQQ9 86-172, T142I)
VAX1 (Homo sapiens, UniProt Q5SQQ9 86-172, T142I), sequence (Q5SQQ9 86-172 T142I): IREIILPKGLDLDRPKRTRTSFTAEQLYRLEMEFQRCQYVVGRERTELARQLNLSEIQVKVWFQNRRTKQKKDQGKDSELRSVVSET

VAX1 [18] = molecular target: VAX1 (Homo sapiens, UniProt Q5SQQ9 86-172, K157R)
VAX1 (Homo sapiens, UniProt Q5SQQ9 86-172, K157R), sequence (Q5SQQ9 86-172 K157R): as the sequence (Q5SQQ9 86-172 T142I) above, with I57T, K72R counted along it

HOXB4 (Homo sapiens, UniProt P17483 148-234), sequence (P17483 148-234): as the sequence (P17483 148-234 V174I) above, with I27V counted along it

Sequence | binding signal (HOXB4 [1]) | binding signal (VENTX [2]) | binding signal (VENTX [3]) | binding signal (HOXA2 [4]) | binding signal (HOXB4 [5]) | binding signal (HOXA2 [6]) | binding signal (ALX4) | binding signal (PAX4 [7]) | binding signal (PRRX1 [8]) | binding signal (HOXB6) | binding signal (HOXA4 [9]) | binding signal (PAX4 [10]) | binding signal (PAX4 [11]) | binding signal (MSX2 [12]) | binding signal (PAX4 [13]) | binding signal (MSX2 [14]) | binding signal (HOXA4 [15]) | binding signal (PRRX1 [16]) | binding signal (VAX1 [17]) | binding signal (VAX1 [18])
CCAGGTCC | 7.71 upbm affinity estimate (log intensity, higher = more binding, comparable within an allelic series) | 7.92 upbm affinity estimate (log intensity, higher = more binding, comparable within an allelic series) | 7.95 upbm affinity estimate (log intensity, higher = more binding, comparable within an allelic series) | 7.34 upbm affinity estimate (log intensity, higher = more binding, comparable within an allelic series) | 7.79 upbm affinity estimate (log intensity, higher = more binding, comparable within an allelic series) | 10.3 upbm affinity estimate (log intensity, higher = more binding, comparable within an allelic series) |  |  |  |  |  |  |  |  |  |  |  |  |  | 
AATTAATC | 13.2 upbm affinity estimate (log intensity, higher = more binding, comparable within an allelic series) | 11.8 upbm affinity estimate (log intensity, higher = more binding, comparable within an allelic series) | 11.5 upbm affinity estimate (log intensity, higher = more binding, comparable within an allelic series) | 12.6 upbm affinity estimate (log intensity, higher = more binding, comparable within an allelic series) | 13.9 upbm affinity estimate (log intensity, higher = more binding, comparable within an allelic series) |  | 13.9 upbm affinity estimate (log intensity, higher = more binding, comparable within an allelic series) | 11.9 upbm affinity estimate (log intensity, higher = more binding, comparable within an allelic series) | 11.3 upbm affinity estimate (log intensity, higher = more binding, comparable within an allelic series) | 10 upbm affinity estimate (log intensity, higher = more binding, comparable within an allelic series) | 12.3 upbm affinity estimate (log intensity, higher = more binding, comparable within an allelic series) | 12.2 upbm affinity estimate (log intensity, higher = more binding, comparable within an allelic series) | 10.7 upbm affinity estimate (log intensity, higher = more binding, comparable within an allelic series) | 13.3 upbm affinity estimate (log intensity, higher = more binding, comparable within an allelic series) | 11.2 upbm affinity estimate (log intensity, higher = more binding, comparable within an allelic series) | 13 upbm affinity estimate (log intensity, higher = more binding, comparable within an allelic series) | 11.3 upbm affinity estimate (log intensity, higher = more binding, comparable within an allelic series) | 13.3 upbm affinity estimate (log intensity, higher = more binding, comparable within an allelic series) |  | 
ATTAATAG | 13 upbm affinity estimate (log intensity, higher = more binding, comparable within an allelic series) | 11.7 upbm affinity estimate (log intensity, higher = more binding, comparable within an allelic series) |  |  | 13.7 upbm affinity estimate (log intensity, higher = more binding, comparable within an allelic series) |  |  |  |  | 10.1 upbm affinity estimate (log intensity, higher = more binding, comparable within an allelic series) | 12 upbm affinity estimate (log intensity, higher = more binding, comparable within an allelic series) |  |  |  |  |  | 11.3 upbm affinity estimate (log intensity, higher = more binding, comparable within an allelic series) |  | 12.5 upbm affinity estimate (log intensity, higher = more binding, comparable within an allelic series) | 12.4 upbm affinity estimate (log intensity, higher = more binding, comparable within an allelic series)
AGCAATTA | 13 upbm affinity estimate (log intensity, higher = more binding, comparable within an allelic series) | 12 upbm affinity estimate (log intensity, higher = more binding, comparable within an allelic series) | 11.8 upbm affinity estimate (log intensity, higher = more binding, comparable within an allelic series) | 12.8 upbm affinity estimate (log intensity, higher = more binding, comparable within an allelic series) | 13.7 upbm affinity estimate (log intensity, higher = more binding, comparable within an allelic series) | 13.3 upbm affinity estimate (log intensity, higher = more binding, comparable within an allelic series) | 13.8 upbm affinity estimate (log intensity, higher = more binding, comparable within an allelic series) |  | 11.1 upbm affinity estimate (log intensity, higher = more binding, comparable within an allelic series) | 9.92 upbm affinity estimate (log intensity, higher = more binding, comparable within an allelic series) | 12 upbm affinity estimate (log intensity, higher = more binding, comparable within an allelic series) |  |  | 14.1 upbm affinity estimate (log intensity, higher = more binding, comparable within an allelic series) |  | 13.8 upbm affinity estimate (log intensity, higher = more binding, comparable within an allelic series) | 11.5 upbm affinity estimate (log intensity, higher = more binding, comparable within an allelic series) | 13.3 upbm affinity estimate (log intensity, higher = more binding, comparable within an allelic series) | 12.8 upbm affinity estimate (log intensity, higher = more binding, comparable within an allelic series) | 12.7 upbm affinity estimate (log intensity, higher = more binding, comparable within an allelic series)
ACTAATTG | 13.1 upbm affinity estimate (log intensity, higher = more binding, comparable within an allelic series) | 12.3 upbm affinity estimate (log intensity, higher = more binding, comparable within an allelic series) | 11.9 upbm affinity estimate (log intensity, higher = more binding, comparable within an allelic series) | 13.2 upbm affinity estimate (log intensity, higher = more binding, comparable within an allelic series) | 13.8 upbm affinity estimate (log intensity, higher = more binding, comparable within an allelic series) | 13.3 upbm affinity estimate (log intensity, higher = more binding, comparable within an allelic series) | 13.9 upbm affinity estimate (log intensity, higher = more binding, comparable within an allelic series) | 11.5 upbm affinity estimate (log intensity, higher = more binding, comparable within an allelic series) | 11.2 upbm affinity estimate (log intensity, higher = more binding, comparable within an allelic series) |  | 11.8 upbm affinity estimate (log intensity, higher = more binding, comparable within an allelic series) | 12 upbm affinity estimate (log intensity, higher = more binding, comparable within an allelic series) | 10.3 upbm affinity estimate (log intensity, higher = more binding, comparable within an allelic series) | 14 upbm affinity estimate (log intensity, higher = more binding, comparable within an allelic series) | 10.7 upbm affinity estimate (log intensity, higher = more binding, comparable within an allelic series) | 13.7 upbm affinity estimate (log intensity, higher = more binding, comparable within an allelic series) | 11.4 upbm affinity estimate (log intensity, higher = more binding, comparable within an allelic series) | 13.3 upbm affinity estimate (log intensity, higher = more binding, comparable within an allelic series) | 13 upbm affinity estimate (log intensity, higher = more binding, comparable within an allelic series) | 13.3 upbm affinity estimate (log intensity, higher = more binding, comparable within an allelic series)
ACAATTAA | 13 upbm affinity estimate (log intensity, higher = more binding, comparable within an allelic series) | 11.7 upbm affinity estimate (log intensity, higher = more binding, comparable within an allelic series) | 11.5 upbm affinity estimate (log intensity, higher = more binding, comparable within an allelic series) | 12.6 upbm affinity estimate (log intensity, higher = more binding, comparable within an allelic series) | 13.7 upbm affinity estimate (log intensity, higher = more binding, comparable within an allelic series) | 13.1 upbm affinity estimate (log intensity, higher = more binding, comparable within an allelic series) | 13.7 upbm affinity estimate (log intensity, higher = more binding, comparable within an allelic series) |  | 11.2 upbm affinity estimate (log intensity, higher = more binding, comparable within an allelic series) | 10.1 upbm affinity estimate (log intensity, higher = more binding, comparable within an allelic series) | 12 upbm affinity estimate (log intensity, higher = more binding, comparable within an allelic series) | 11.8 upbm affinity estimate (log intensity, higher = more binding, comparable within an allelic series) |  | 13.7 upbm affinity estimate (log intensity, higher = more binding, comparable within an allelic series) |  | 13.4 upbm affinity estimate (log intensity, higher = more binding, comparable within an allelic series) | 11.5 upbm affinity estimate (log intensity, higher = more binding, comparable within an allelic series) | 13.3 upbm affinity estimate (log intensity, higher = more binding, comparable within an allelic series) | 12.5 upbm affinity estimate (log intensity, higher = more binding, comparable within an allelic series) | 12.3 upbm affinity estimate (log intensity, higher = more binding, comparable within an allelic series)
